From PubChem
Sa helicase inh – S. aureus DNA helicase inhibition; 120,000 compounds, 0.05% hits; purified S. aureus helicase, fluorescence unwinding assay; inhibition, % (no concentration beside the values); in the data active means inhibition above about 25%, passing the limit was not always enough;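 further: 0% = mean of negative control wells and 100% = mean of positive control wells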
Sa growth 42C – blocks Staphylococcus aureus growth; S. aureus RN4220 growth, OD600, 20 h, 42 °C; hits give low values; relative growth, % (concentration not given with the values); 170,000 compounds, 0.53% hits;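 active means relative growth at most 50% at the other temperature and 20+ points below 30 °C, or under 10% at both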
* marks the source's active call; other numbers are inactive results; / = not tested or not shown. The full list was thinned out, with hits kept by preference.

SMILES	Sa helicase inh	Sa growth 42C
Cn1c(O)c(C=Nc2cccc3ccccc23)c2ccccc21	-2.0	114.6
COC(=O)c1cscc1OC(=O)c1ccc(C(F)(F)F)cc1	/	21.4*
CCOc1ccc(CN2CCC(n3nc(-c4ccoc4C)oc3=O)CC2)cc1	7.0	117.3
Cc1[nH]n(-c2nc3ccccc3[nH]2)c(=O)c1C1OC(=O)c2ccccc21 (configuration not stated)	11.0	45.7
CC(C)(C)NC(=O)Nc1cnccc1C(F)(F)F	/	86.4
CCNc1nc(SCC(=O)NC(=O)NCc2ccccc2)nc2sc3c(c12)CCN(C)C3	/	82.9
CC(=O)Nc1nonc1NC(C)=O	3.0	100.3
N#C/C(=C\Nc1cccc(Cl)c1)S(=O)(=O)Cc1ccco1	/	85.3
COc1cc(Cc2cc(OC)c(C)cc2OC)c(OC)cc1C	/	97.8
O=S(=O)(c1ccc(Cl)cc1)N1CCc2ccccc21	-80.0	0.3*
Nc1nc(=S)nc(Cc2ccc3c(c2)CCC3)[nH]1	-27.0	45.3*
CCn1cc(C(=O)O)c(=O)c2cc(F)c(N3CCNCC3)cc21	/	-0.1*
Cc1ccc(-n2c(=O)oc3ccc(Cl)cc3c2=O)cc1	18.0	68.0
Cc1[nH]c2ccc(C(=O)NCC3CCCO3)cc2c1C (configuration not stated)	29.0*	102.9
COC(=O)c1sccc1OC(=O)c1ccc(C(C)(C)C)cc1	/	106.2
CNC(=O)c1c[nH]n2c(=O)c(Cc3ccccc3F)c(C)nc12	/	104.7
CCc1n[nH]c(=O)n1Nc1ccccc1	-7.0	83.8
C=C1c2cccc(O)c2C(O)=C2C(=O)C3(O)C(O)=C(C(N)=O)C(=O)C(N(C)C)C3C(O)C12 (configuration not stated)	-26.0	4.3*
C[C@H]1[C@H](NC(=O)/C(=N\OC(C)(C)C(=O)O)c2csc(N)n2)C(=O)N1S(=O)(=O)O	/	90.0
CCCCCC1=C(O)c2ccccc2C(=O)C1=O	5.0	124.8
O=S(=O)(c1ccc(NC2CCN(Cc3ccccc3)CC2)nc1)N1CCCCC1	38.0*	94.0
NNC(=O)COc1ccccc1	/	105.5
Clc1ccc(/C=N/c2ccccn2)cc1	12.0	1.3*
COc1ccc(/C=C(\C#N)c2ccc(OC)cc2)cc1	/	133.3
C[C@H]1c2cccc(O)c2C(O)=C2C(=O)[C@]3(O)C(O)=C(C(N)=O)C(=O)[C@@H](N(C)C)[C@@H]3[C@@H](O)[C@@H]21	/	-0.6*
SMILES	Sa helicase inh	Sa growth 42C
O=c1cc(C(F)(F)F)[nH]c2c(Br)cccc12	-18.0	3.1*
COC(=O)c1cccc(N2C(=O)c3ccc(C(=O)O)cc3C2=O)c1	11.0	105.6
CN(c1ccc(C(=O)CSc2nnc(-c3ccco3)n2C2CCCCC2)cc1)S(C)(=O)=O	-14.0	102.6
CC[n+]1ccc(C)c2ccccc21	2.0	98.8
Nc1c(S(=O)(=O)c2ccc(Cl)cc2)c2cnn(-c3ccccc3)c(=O)c2n1CCCN1CCOCC1	6.0	80.9
Cc1ccccc1Cn1nnc2c(=O)[nH]c(C3CCN(C(=O)c4ccccc4Cl)CC3)nc21	/	12.3
CCOc1ccccc1NC(=O)CSc1ccccc1Cl	42.0	88.5
O=C(CSc1nc2ccccc2[nH]1)N(c1ccccn1)c1ccccn1	13.0	74.6
COCc1nnc(NS(=O)(=O)c2ccc(OC)cc2)s1	8.0	94.9
CC(C)CN(CC(C)C)S(=O)(=O)c1ccc(C(=O)O)cc1	2.0	91.8
CCNc1nc(SCc2ccc(Cl)cc2)nc2sc3c(c12)CCN(C)C3	/	10.0*
CC(=O)Nc1cc(OC(C)=O)c2nonc2c1OC(C)=O	3.0	0.9*
CN1c2ccccc2-c2nc(SCC(=O)Nc3ccccc3F)ncc2S1(=O)=O	8.0	112.6
O=C(/C=C/C=C/c1ccccc1)c1ccc(Cl)cc1	1.0	83.9
O=c1cc(C(F)(F)F)[nH]c2c(OC(F)(F)F)cccc12	/	3.4*
N#C/C(=N\Nc1cccc(Cl)c1)C(=O)c1ccco1	-9.0	1.8*
CCS(=O)(=O)C1=NN2C(=N)/C(=C\c3ccc(-c4ccccc4)o3)C(=O)N=C2S1	-54.0	43.6*
